Data on 26 molecules can be found in PubChem BioAssay AID1578 (Sanford-Burnham Center for Chemical Genomics, 2009).

The whole screen tested about 290,000 compounds, of which about 3,000 (1%) were called active. This is one part of a sample in which actives are shown more often than they occur. Rule as the data show it: active = inhibition mostly above about 36% (no sharp cut-off); inactive = mostly below about 34%.

This assay is described as follows: inhibition of NOD1-driven NF-kB reporter – cell-based, luminescence, uHTS, primary screen (AID 1578).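 Also: HEK-293T reporter cells stimulated with the NOD1 agonist gamma-tri-DAP.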 The note with it: NOD1-driven NF-kB luciferase reporter cells, at 4 µM, stronger effect = higher value.
One may read the inhibition as the drop in the measured response relative to a control, in per cent. Take `CCOc1ccc(Nc2ccnc3cc(Cl)ccc23)cc1`: the inhibition was 5.9% (inactive).
As to `CCc1cc(-c2[nH]ncc2-c2ccc3c(c2)OCO3)c(O)cc1O`, the inhibition was 97.7% (active).
As for `COc1ccc(NC(=O)NCc2ccco2)cc1OC`, the figure is -24.4% (inactive).
As for `Cc1cc(=O)oc(C)c1C(=O)NNC(=O)C1(C)CC1Br` (stereo unspecified), the figure is -8.9% (inactive); as for `Cc1c(O)nc(SCC(=O)Nc2nccs2)n(-c2ccccc2F)c1=O`, -42.1% (inactive).
As for `CCCC(=O)C1=C(O)C(C(=O)OC)C(C)(C)CC1=Nc1cccc([N+](=O)[O-])c1` (stereo unspecified), the figure is -12.8% (inactive); as for `CCn1c(O)c(N=Nc2ccc3ccccc3n2)c2ccccc21`, -7.9% (inactive); as for `O=[N+]([O-])c1cccc(-c2nnc(C34CC5CC(CC(C5)C3)C4)o2)c1`, 3.3% (inactive).
On to `N#C/C=C1\n2c(nc3ccccc32)OC12CCCCC2`, for which the inhibition was -4% (inactive).
Next, `O=C(CCl)N(C/C=C/c1ccccc1)c1ccc2c(c1)OCCO2`: 54.1% (active); `COc1ccc(C(C)NC(=S)NCc2ccc(F)cc2)cc1` (stereo unspecified): 55.1% (active); `O=c1oc2ccccc2cc1-c1ccc(O)cc1`: 54.1% (inactive).
Next, `CCCOc1ccc(OCCCCNC(C)CC)cc1` (stereo unspecified): 0.5% (inactive); `C=CCOc1ccc2ccccc2c1CNCCCN1CCOCC1`: 10% (inactive).
With `Cc1nn(C(C)(C)C)c(OC(=O)c2ccco2)c1Sc1ccccc1`, the inhibition was -2.8% (inactive).
As for `O=C1c2ccccc2C(=O)c2c1cccc2-n1nnc2ccccc21`, the figure is 3.1% (inactive); as for `CC1CCN(C(=O)COc2cccc3c2CCN(Cc2ccccc2)C3=O)CC1`, -16% (inactive); as for `CC1(C)CC(=O)c2sc(NS(=O)(=O)c3ccccc3)nc2C1`, -13.7% (inactive).
In the case of `Cc1ccc(NC(=O)C(=O)NCc2ccccn2)cc1`, the inhibition was -47.6% (inactive).
`CC1(O)CC(c2ccc(Cl)cc2)=NN1C(=O)c1ccc(Cl)cc1` (stereo unspecified): the inhibition is -27.7% (inactive).
`NC(=O)CC(NC(=O)c1ccccc1)c1ccc(NCCOc2ccccc2)c([N+](=O)[O-])c1` (stereo unspecified): the inhibition is 1.2% (inactive).
As for `O=C(CS(=O)(=O)c1ccccc1)Nc1ncc([N+](=O)[O-])s1`, the figure is -39% (inactive); as for `COc1cccc(CN2CCNC(=O)C2CC(=O)N(C)C2CCCCC2)c1` (stereo unspecified), -1.2% (inactive).
As for `COC(=O)CN1C(=O)C2(C(C#N)=C(N)Oc3ccccc32)C2=C1CC(C)(C)CC2=O` (stereo unspecified), the figure is 1.7% (inactive); as for `Cc1ccccc1OCc1nc2ccccc2c(=O)n1/N=C/c1cccc([N+](=O)[O-])c1`, 80.1% (active); as for `Cc1cc(C)n(C(=O)CNC(=O)c2ccccc2Br)n1`, -28.7% (inactive).
